Screening data (PubChem BioAssay)
An excerpt weighted towards active compounds, which were near 5.8% of everything screened.
PK Bst – modulators of Bacillus stearothermophilus pyruvate kinase; purified pyruvate kinase, luminescence ATP production; ribose 5-phosphate activator present at AC10; Potency, µM; 1.2% of 51,000 active; in the data active = potency below about 11 µM; inconclusive = mostly about 12 µM to 25 µM;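 the screen sought inhibitors and activators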
GBA activity – alters purified human glucocerebrosidase activity; P04062; purified enzyme, resorufin glucoside fluorescence (screen aimed at inhibitors), 20 min; Potency, µM; 1.1% of 48,000 active; AID 360; in the data active = potency below about 15 µM; inconclusive = mostly about 16 µM to 33 µM;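 note: the screen sought inhibitors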
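Compounds titrated against 0.2 nM normal enzyme, 30 uM resorufin beta-D-glucopyranoside substrate, citrate/phosphate buffer with taurocholate and tween-20, pH 5.9. Reaction ran 20 min at room temperature; fluorescence (Ex 548/Em 600) gave AC50.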
HEK293 cAMP ctrl – counter-screen for TSHR agonists: cAMP increase in parental HEK293. AID 938. parental HEK293 CNG cAMP sensor, membrane potential fluorescence. Potency, µM (series often up to 57.1 µM), usual class: activators. 2.5% of 73,000 active; note: nearly all actives have a fitted effect of over 55% in size
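Parental HEK 293 cells stably expressing a cAMP-gated CNG channel were loaded with membrane potential dye containing 100 uM RO 20-1724 for 60 min. Compound added for 30 min; depolarization read as fluorescence intensity at 590 nm.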
Luciferase inh – inhibitors of firefly luciferase; P08659; purified firefly luciferase, luminescence, 8 min; Potency, µM (series often up to 57.1 µM), actives largely listed as inhibitors; 2.2% of 72,000 active; AID 411; note: nearly all actives have a fitted effect of over 40% in size
Target sequence (P08659 whole entry, looked up): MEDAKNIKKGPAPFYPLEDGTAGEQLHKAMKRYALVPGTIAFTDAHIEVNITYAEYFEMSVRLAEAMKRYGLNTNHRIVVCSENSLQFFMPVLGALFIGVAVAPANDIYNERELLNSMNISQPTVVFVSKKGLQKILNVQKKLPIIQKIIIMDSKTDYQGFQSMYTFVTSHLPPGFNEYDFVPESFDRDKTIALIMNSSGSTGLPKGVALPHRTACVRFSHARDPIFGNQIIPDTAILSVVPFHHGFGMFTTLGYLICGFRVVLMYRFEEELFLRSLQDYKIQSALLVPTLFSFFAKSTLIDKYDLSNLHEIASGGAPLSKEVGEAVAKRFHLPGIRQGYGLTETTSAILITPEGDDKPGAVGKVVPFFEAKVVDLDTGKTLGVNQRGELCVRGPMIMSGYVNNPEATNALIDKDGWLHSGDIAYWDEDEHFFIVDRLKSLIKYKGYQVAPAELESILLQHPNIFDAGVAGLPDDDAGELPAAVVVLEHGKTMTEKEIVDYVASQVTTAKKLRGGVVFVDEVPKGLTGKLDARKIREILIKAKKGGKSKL
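Firefly luciferase (PKLight detection mix) with 10 uM ATP in pH 7.2 imidazole buffer (KCl, MgCl2, Tween 20, BSA). Compounds tested across a concentration series (qHTS). Luminescence read after 8 min at ambient temperature.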
TSHR agonist – activates the human thyroid stimulating hormone receptor; P16473; HEK293-CNG-TSHR cells (CNG channel as cAMP sensor), membrane potential dye, cAMP; Potency, µM (titrated, usually from 57.1 µM), usual class: activators; 0.48% of 73,000 active; active = well fitted activation curve with a large enough effect in the main read-out, with a control signal flat, not every such curve was filed as active; inconclusive = small, poorly fitted or top-dose-only effect, or a change in a side signal; inactive = no such curve, though single readings can be large or run the other way; reference of the percent scale not stated here;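 note: the control signal comes from parental cells without the receptor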
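HEK 293 cells stably expressing TSHR and a cAMP-gated CNG channel; parental CNG-only cells as counterscreen. Cells preloaded 60 min with membrane potential dye plus 100 uM RO 20-1724, then compound 30 min; fluorescence read at 590 nm.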
A number is an active result; - = inactive; ? = inconclusive; . = not tested or not shown; ! = not confirmed by another sample; [ ] = dose if it differs, or a comment. Unless noted, calls come from the whole dose curve; as a rule, active = well fitted curve in the direction sought with a large enough effect; inconclusive = small, poorly fitted or top-dose-only effect, or another doubt; inactive = no such curve, though single readings can be large; an effect the other way counts as inactive or inconclusive.

SMILES	PK Bst	GBA activity	HEK293 cAMP ctrl	Luciferase inh	TSHR agonist
Cc1ccc(N2C(=O)c3ccccc3C2O)nc1 (stereo not given)	.	.	-	6.3µM	-
CC(C)CN1CCCC2(CCN(C(=O)c3ccco3)CC2)C1	.	.	-	-[11.4 µM]	-
COc1cccc(Cn2c(=O)c(C)nc3cnc(N4CCOCC4)nc32)c1	.	.	-	-[11.4 µM]	-
COC(=O)c1ccccc1NC(=O)Nc1nnc(N2CCCCC2C)s1 (stereo not given)	.	.	-	-	-
Cc1noc(C)c1CSc1nc2[nH]ncc2c(=O)n1-c1ccccc1	-	-	-	-	.
N[C@@](C(=O)O)(c1ccc(P(=O)(O)O)cc1)C1CC1	.	.	-	-	-
COc1ccc(NC(=O)N2CC3(CCN(C(=O)c4c(C)noc4C)CC3)C2)cc1	.	.	13µM	-[11.4 µM]	?
O=C(Nc1nc(-c2nc3ccccc3s2)cs1)c1ccco1	.	.	?	-	?
O=C1C(C=NCCCN2CCOCC2)=C(O)c2ccccc21	.	.	-	-	-
CN(C)c1nc2sc3c(c2c(=O)n1C)CC(C)(C)OC3	-	.	.	-	.
COc1ccc(NC(=O)Nc2nnc(N3CCCCC3C)s2)cc1OC (stereo not given)	.	.	-	16µM	-
Cc1cc(C(=O)CSc2nnc(N)s2)c(C)n1CCc1ccc(F)cc1	-	-	?	-	?
Cc1ccc(-n2c(C)cc(C(=O)CSc3nncs3)c2C)cc1	-	-	25.1µM	25.1µM	?
CCCCCCCCCCCCC/C=C\[C@H](O)[C@H](N)CO	.	.	-	-	-
Cc1ccc(C(=O)Nc2ccc3c(c2)ncn3C)cc1	.	.	-	25µM	-
c1csc(CNc2ncnc3sccc23)c1	-	-	?	-	?
CCCCOC(=O)CSc1nc2c(cc1C#N)C(=O)CC(C)(C)C2	-	-	20µM	-	?
CO/N=C(\C)CCN1CCCCc2nc(C)c(C)cc21	.	.	-[11.4 µM]	-[11.4 µM]	-[11.4 µM]
CCNc1ncc2nc(-c3cccc(C#N)c3)c(=O)n(C)c2n1	.	.	-	-[11.4 µM]	-
C(=C\c1ccccc1)/CSc1nnc(-c2ccccn2)n1Cc1ccco1	-	-	20µM	-	?
COC(=O)[C@@]1(Cc2ccccc2)[C@H]2c3cc(C(=O)N4CCCC4)n(CCN4CNCC4=O)c3C[C@H]2CN1C(=O)c1ccccc1	.	.	-	.	-
c1ccc(-n2nnc3c(N4CCOCC4)ncnc32)cc1	9.2	-	-	5µM	-
O=C(c1ccncc1)N1CCN(C(=O)c2ccco2)CC1	-	-	-	-	.
CN1/C(=C\C(=O)C(F)F)C(C)(C)c2ccccc21	.	.	32µM	-	?
CS(=O)(=O)Nc1cccc(-c2nc(NCc3ccccc3)c3ccccc3n2)c1	.	.	25µM	-[2.29 µM]	?
SMILES	PK Bst	GBA activity	HEK293 cAMP ctrl	Luciferase inh	TSHR agonist
CCN1C(=O)c2ccc(C(=O)Nc3nccs3)cc2C1=O	.	-	-	?	.
CCOC(=O)N1CC=C2C(C#N)=C(N)C(C#N)(C#N)[C@H](c3ccccc3OCC)[C@H]2C1	-	8.5	?	-	?
CCc1cc2c(nc1CC)CCN(CC/C(C)=N/OCC[C@@H]1C=C[C@H](OC(C)=O)[C@H](COC(C)=O)O1)C2	.	.	-[11.4 µM]	-[11.4 µM]	-[11.4 µM]
COC(=O)[C@@]1(Cc2ccccc2)[C@H]2c3cc(C(=O)N4CCCC4)n(Cc4ccc(OC)c(OC)c4)c3C[C@H]2CN1C(=O)c1ccccc1	.	.	3.2µM	.	?
Cc1ccc(C(C)C)n1C(=O)OC(C)(C)C	.	.	-[11.4 µM]	-[11.4 µM]	-[11.4 µM]
CC(C)(C)N1C(=O)c2ccc(C(=O)Nc3nccs3)cc2C1=O	.	.	-	5µM	-
Cc1ccc2nc(Nc3ccc4[nH]c(=O)[nH]c4c3)c(-n3nc(C)cc3C)nc2c1	7.5	-	-	4µM	-
COc1ccc(CC(=O)N2CCN(c3ccccn3)CC2)cc1	-	-	-	-	-
COc1cccc(OC)c1OCCNC[C@@H]1CSc2ccccc2O1	.	.	?	-	?
O=C(c1ccc(N2CCOCC2)cc1)c1cccs1	?	-	-	10µM	-
Cc1csc2nc(CSc3nc4ccccc4o3)c(Br)n12	?	-	25µM	-	?
CN(C)C(=O)c1ccc(-c2nc(NCc3ccccc3)c3ccccc3n2)cc1	.	.	?	-[2.29 µM]	?
COCCOc1ccc(C(F)(F)F)cc1Nc1nc2ccccc2o1	-	-	-	-	13µM
COC(=O)[C@@]1(Cc2ccc(OC)cc2)[C@H]2c3cc(C(=O)N4CCCC4)n(CCc4ccc(OC)c(Br)c4)c3C[C@H]2CN1C(=O)c1ccccc1	.	.	5µM	.	?
CC(=O)C[C@H](c1ccc([N+](=O)[O-])cc1)c1c(O)c2ccccc2oc1=O	.	.	-	-	-
O=S(=O)(c1ccccc1)N1CCC2(CCCN(Cc3ccccc3)C2)CC1	.	.	16µM	-[11.4 µM]	?
CCC(=O)Nc1ccc(NC(=O)c2ccccn2)cn1	.	-	-	39.8µM	-
O=C1C(C=NCCN2CCOCC2)=C(O)c2ccccc21	.	.	-[11.4 µM]	13µM	-[11.4 µM]
Cc1ccc(C2C=C(c3ccc4c(c3)OCO4)Nc3ncnn32)cc1 (stereo not given)	-	-	-	-	.
Cc1cc(C)c2nc(N3CCN(C)CC3)c(C#N)cc2c1	.	?	13µM	-	?
COc1ccc2c(Cc3c4ccccc4cc4ccccc34)cncc2c1O	.	.	-[11.4 µM]	-[11.4 µM]	-[11.4 µM]
O=C(CN1C(=O)CCC1=O)Nc1nc(-c2nc3ccccc3s2)cs1	.	.	?	13µM	?
CC(=O)OC(C(=O)c1ccccc1)c1ccccc1 (stereo not given)	.	.	-	.	-
Cc1cc(N2CCN(C)CC2)nc2ccc(NC(=O)c3ccc(Br)o3)cc12	.	2.2	-	-	-[11.4 µM]
COC(=O)C(/C=C/C(C)Cc1cc(Br)cc(OCc2ccccc2)c1OC)OCc1ccccc1 (stereo not given)	.	.	-[11.4 µM]	.	-[11.4 µM]
SMILES	PK Bst	GBA activity	HEK293 cAMP ctrl	Luciferase inh	TSHR agonist
O=C(c1ccncc1)N1CCC[C@@]2(CCN(c3ccccc3)C2)C1	.	.	-	-[11.4 µM]	-
S=C(Nc1ccccn1)c1ccccn1	.	.	-	20µM	-
O=C(c1ccc(Cl)s1)N1CCc2ccccc21	.	-	-	13µM	16µM
Nc1ccc2oc(-c3cc(Br)ccc3Cl)nc2c1	.	.	.	-	.
O=C(O)c1cccc(CN2CCCCC2)c1	.	.	-[11.4 µM]	-[11.4 µM]	-[11.4 µM]
O=C1C2=CC[C@@H]3C(=O)N(c4ccc(F)cc4F)C(=O)[C@H]3[C@H]2[C@H](O)[C@H]2O[C@H]12	.	.	-[11.4 µM]	-[11.4 µM]	-[11.4 µM]
CCN(CC)S(=O)(=O)c1ccc(NC(=O)Cn2c(=O)oc3ccccc32)cc1	-	8.5	-	-	-
